# High-throughput results from PubChem BioAssay.
# An excerpt weighted towards active compounds, which were near 4% of everything screened.
# HIF-2a block – blocks HIF-2a reporter activity; 786-0 RCC cells HIF-2a reporter, luciferase luminescence, overnight; inhibition, % at 18.8 µM; 0.72% of 360,000 active; AID 624352;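 active means inhibition of the luminescence signal of 40% or more relative to plate controls, in a single-dose primary screen at 18.75 µM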
# CF NFkB block – cystic fibrosis NF-kB activation inhibition; KKLEB NF-kB-GFP reporter, PAF-induced, GFP fluorescence overnight; inhibition, % at 5 µM; 0.86% of 360,000 active; AID 588850;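 active means at least 50% inhibition at 5 µM, scaled per plate between neutral and stimulator controls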;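 further: PAF is a Pseudomonas aeruginosa culture filtrate used as stimulus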
# TWEAK Fn14 block – TWEAK-Fn14 signaling inhibition; inhibition, % at 10 µM; TWEAK-stimulated Fn14 reporter cells, luciferase luminescence, 8 h; 2% of 360,000 active; AID 1159606; in the data active means inhibition above about 50%
# KKLEB cytotox – CF airway cell cytotoxicity counter-screen; activity change (cytotoxicity), % at 5 µM; KKLEB CF airway cells viability, ATPlite luminescence, overnight; active compounds read low; cells stimulated with P. aeruginosa culture filtrate; 0.36% of 360,000 active; AID 602141;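 active means corrected activity change at or below -50% at 5 µM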
# Peg3 promoter – Peg3 promoter activity inhibition. 1.7% of 360,000 active. inhibition, % at 20 µM. HeLa PEG-Prom luciferase reporter, luminescence, overnight;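 active means inhibition of at least 50% at 20 µM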
# TROY signal inh – inhibitors of TROY-dependent NF-kB signaling | Q293 LMP1-TROYcd NF-kB luciferase reporter, 4 h | AID 1347056 | 0.98% of 360,000 active | inhibition, % at 10 µM;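 active means compounds whose plate-normalised and pattern-corrected inhibition of the luciferase reporter signal at the single screening dose is 50% or more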
# Numbers stand for hits; n = inactive; x = no result shown.
SMILES,HIF-2a block,CF NFkB block,TWEAK Fn14 block,KKLEB cytotox,Peg3 promoter,TROY signal inh
O=C(/C=C/c1cccc([N+](=O)[O-])c1)Nc1cccc(NC(=O)c2ccco2)c1,n,n,n,n,n,n
CCOc1ccccc1-n1c(CN2CCN(C(=O)c3ccco3)CC2)nc2ccccc2c1=O,n,n,n,n,104,n
N#Cc1ccc(CSc2nnc(Cc3cccs3)n2Cc2ccco2)cc1,n,n,76,n,n,x
Cc1ccccc1NC(=O)Cn1c(=O)n(-c2ccc(CC(=O)NCC3CCCO3)cc2)c(=O)c2ccccc21 (configuration not stated),n,n,n,n,n,n
c1ccc(CNc2ncnc3c2oc2ccccc23)nc1,n,n,n,n,n,n
CCCc1nnc(NC(=O)CS(=O)(=O)c2ccc(C)cc2)s1,n,n,n,n,n,n
COC1=CC(=O)c2nc(Cl)ccc2C1=O,89.9,83.2,93.5,-91.2,107.2,n
Cc1[nH]c2ccccc2c1CN1CCC(Cc2ccccc2)CC1,n,n,n,n,78,n
CCCCCn1c(=NC(=O)c2cccnc2)c(C#N)cc2c(=O)n3cccc(C)c3nc21,n,n,n,n,56,n
NC1=C(Cl)C(=O)c2ccccc2C1=O,n,59.6,n,n,n,n
CNc1nc(SC)nc(N2CCOCC2)n1,n,n,n,n,n,n
C[C@@]12C(=O)Nc3ccc(F)cc3C(=O)N1[C@H]1c3cc(Br)ccc3OC[C@@H]1[C@@H]2c1ccccc1,n,n,n,n,n,n
Fc1ccccc1-c1ccc(/C=N/Nc2nc3ccccc3[nH]2)o1,n,n,n,-55.2,n,n
O=C(NCCc1ccc(C(F)(F)F)cc1)C1CCC(=O)N(CCCN2CCCC2=O)C1 (configuration not stated),n,n,n,n,n,n
COc1cc(CC(=O)OCC(=O)NC2CCCC2)cc(OC)c1OC,n,n,n,n,n,n
CCC(=O)OCC(=O)[C@@]1(OC(=O)CC)[C@@H](C)C[C@H]2[C@@H]3CCC4=CC(=O)C=C[C@]4(C)[C@@]3(Cl)[C@@H](O)C[C@@]21C,n,67,n,n,n,n
COC(=O)C1=C(C(=O)OC)[C@@H]2N(C)c3ccc(OC)cc3[C@@]23C[C@@H](C(=O)OC)N(C(=O)CC(C)C)C3=N1,n,n,n,n,n,n
COc1cc(NC(=O)Cn2nc(C(F)(F)F)c3c2CCCC3)cc(OC)c1OC,n,n,66.0,n,n,x
CN1C2CCC1/C(=C\c1ccccc1)C(=O)/C2=C\c1ccccc1,88.6,n,56.4,n,72.6,n
O=C1CC(N2CCN(c3ccccc3)CC2)C(=O)N1c1ccc2c(c1)OCCO2 (configuration not stated),n,n,n,n,n,51
CCc1ccc(NC(=O)Cn2nc(C(F)(F)F)c3c2CCC3)cc1,n,n,n,n,n,n
COc1cccc(NC(=O)CSc2nc3c(sc4ccccc43)c(=O)n2CCCN2CCCC2)c1,n,n,n,n,94,n
CCN(CC)C(=O)COc1ccc2oc(C)c(C(=O)OC)c2c1,n,n,n,n,n,n
Cc1cc(NS(=O)(=O)c2ccc(NC(=O)CN3C(=O)NC(C)(c4ccccc4)C3=O)cc2)nc(C)n1 (configuration not stated),n,n,n,n,n,n
O=C(NC1CCCC1)c1ccc(Cl)c(S(=O)(=O)N2CCOCC2)c1,n,n,n,n,n,n
SMILES,HIF-2a block,CF NFkB block,TWEAK Fn14 block,KKLEB cytotox,Peg3 promoter,TROY signal inh
COc1cccc(/C=N/n2c(C3CCCCC3)n[nH]c2=S)c1O,n,n,60.3,n,n,n
CCCc1cc(N2CCCC(C(=O)Nc3c(OC)cccc3OC)C2)n2ncnc2n1 (configuration not stated),n,n,n,n,n,n
O=C(CN1C(=O)c2ccccc2S1(=O)=O)Nc1ncccn1,n,n,n,n,n,n
CC1CCC(NC(=O)c2ccc3c(c2)OCO3)CC1 (configuration not stated),n,n,54,n,n,n
Cc1cccc(NC(=O)Nc2ccncc2)c1,n,n,n,n,n,n
CCc1ccccc1NC(=O)N1CCc2ccccc2C1,n,n,n,n,n,n
CCC(=C(c1ccc(O)cc1)c1ccc(OCCN(C)C)cc1)c1ccccc1,n,n,n,n,n,n
COc1cc(C(=O)n2cnc3ccccc32)c([N+](=O)[O-])cc1OC,n,n,n,n,n,n
CCOC(=O)c1nn(-c2ccc3ccccc3c2)cc1O,n,n,n,n,n,n
COc1ccc(Cc2c(-c3ccco3)nc3c(C)cc(Br)cn23)c(C)c1,n,n,n,n,n,n
Cc1ccc(S(=O)(=O)Cc2cc(F)c([N+](=O)[O-])cc2[N+](=O)[O-])cc1,n,n,n,n,117,n
COc1ccccc1N(C)S(=O)(=O)c1ccc(C(=O)Nc2nccs2)cc1,n,n,n,-50,n,n
COc1ccc(C(NC(C)=O)c2cc(Cl)c3cccnc3c2O)cc1OC (configuration not stated),n,n,n,n,n,n
C[C@@]12C(=O)Nc3cc(F)ccc3C(=O)N1[C@H]1c3cc(Br)ccc3OC[C@@H]1[C@@H]2c1ccccc1,n,n,n,n,54,n
CCOC(=O)[C@H]1[C@H]2COc3ccc(Br)cc3[C@@H]2N2C(=O)c3ccc(F)cc3NC(=O)[C@@]12C,n,n,n,n,n,n
CCC(=O)N1Cc2cc(C(=O)Nc3nccs3)nc(-c3cccc(-c4ccccc4OC)c3)c2[C@@H]1CCO,n,x,n,x,x,n
CC(C)C(OC(=O)c1cc2occc2n1C)C(=O)NCc1ccc2c(c1)OCO2 (configuration not stated),n,n,n,n,n,n
O=C(CN1C(=O)c2ccccc2S1(=O)=O)c1cccc(Br)c1,n,n,99.3,n,n,79.6
Cc1ccc(C(=O)Oc2cc(N)n(S(=O)(=O)c3ccc(C)cc3)n2)cc1,n,n,68.0,n,n,n
N#Cc1ccsc1NC(=O)COC(=O)c1cc(Br)ccc1O,n,n,n,n,n,n
CCN1CCN(S(=O)(=O)c2ccc(Cl)c(C(=O)N(C)Cc3cccs3)c2)CC1,n,n,n,-52,n,n
Cc1ccc(S(=O)(=O)c2nc(Nc3ccccc3)sc2Cl)cc1,n,n,n,n,n,54
Cc1csc2nc(CCNS(=O)(=O)c3ccc4c(c3)OCCO4)cn12,n,n,n,n,n,n
CCCN(CCC)Cc1cc(=O)oc2ccc3ccccc3c12,n,n,n,n,n,n
NC(=S)N/N=C/c1ccccc1OCCSc1ccc(Cl)cc1,n,n,61,n,n,n
